Reference: PubChem BioAssay (EPA / NIEHS)
Results filed as inconclusive are left out. Calls of active or inactive are those of the source. How the source made its calls, unless noted: active means hit-call score of the fitted dose curve at least 0.9, where 1 is the maximum; inactive means score below 0.9.

What was measured:
[1] = CCTE_Harrill_HTTr_Viability_MCF7: CCTE's 6-hour Cell Viability Assessment for the High-Throughput Transcriptomics (HTTr) Platform, in MCF-7 cells cultured in DMEM + 10% fetal bovine serum, Harrill Lab (AID 2284010)
Method in brief: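 Viability measured through PI dye exclusion by high-content imaging at 6 h post-dosing.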

[2] = CCTE_Harrill_HTTr_Apoptosis_MCF7: CCTE's 6-hour Apoptosis Assessment for the High-Throughput Transcriptomics (HTTr) Platform, in MCF-7 cells cultured in DMEM + 10% fetal bovine serum, Harrill Lab (AID 2284011)
Method in brief: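 Read-out: CellEvent Caspase 3/7 Green signal by high content imaging, gain-of-signal indicating apoptosis. MCF-7 cells, DMEM + 10% FBS, eight-point dilution series, 6 h exposure. Curves fitted bidirectionally relative to DMSO negative control.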

[3] = CCTE_Harrill_HTTr_CellCount_MCF7: CCTE's Cell Proliferation Assessment for the High-Throughput Transcriptomics (HTTr) Platform, Harrill Lab (AID 2284012; active means hit-call score of the fitted dose curve at least 0.9, where 1 is the maximum;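 further: count of Hoechst-stained nuclei per well by high-content imaging in MCF-7 cells; cells exposed to compound for six hours; intended direction is loss of nuclei count meaning fewer cells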)
Method in brief: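 Nuclei counting (Hoechst, high content imaging) in MCF-7 after a 6 h treatment at eight concentrations. Activity fitted bidirectionally, DMSO as negative control.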

[4] = CCTE_Shafer_MEA_acute_burst_number: CCTE's Neural Acute Assay for Single-Electrode Bursts, Shafer Lab (AID 2284013)
Method in brief: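 Rat cortical cultures, DIV 13/15; 40 min baseline, then 40 min with compound 0.03-40 uM, 37 C. Spikes: 300-5000 Hz band-pass, threshold 8x rms noise. Readout = % change in single-electrode bursts vs baseline, loss-of-signal fit.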

[5] = CCTE_Shafer_MEA_acute_burst_duration_mean: CCTE's Neural Acute Assay for Mean Burst Duration, Shafer Lab (AID 2284014);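 further: hits are decreases in mean burst duration relative to DMSO controls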
Method in brief: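 Primary rat cortical neurons on 16-electrode MEA wells, treated on DIV 13 or 15 with compound (0.03-40 uM; ≥3 wells each). 40-min baseline and 40-min exposure recordings at 37 C; percent change in mean burst duration per well versus DMSO.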

[6] = CCTE_Shafer_MEA_acute_per_burst_spike_number_mean: CCTE's Neural Acute Assay for Average Number of Spikes Per Burst, Shafer Lab (AID 2284015);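 further: hits are decreases in mean spikes per burst versus baseline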
Method in brief: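 Rat primary cortical neurons on 48-well MEAs (DIV 13 or 15) were treated with 0.03-40 uM compound at 37 C. Mean spikes per burst over 40 min were recorded before and after exposure and expressed as percent change from baseline, relative to DMSO.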

[7] = CCTE_Shafer_MEA_acute_interburst_interval_mean: CCTE's Neural Acute Assay for Mean Interburst Interval, Shafer Lab (AID 2284016);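 further: percent change of mean interburst interval versus each well's own pre-dose baseline; curves fitted for decrease in interburst interval relative to DMSO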
Method in brief: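 Rat primary cortical neurons on 48-well MEAs at DIV 13 or 15 were exposed acutely to 0.03-40 uM. Spikes detected at 8x rms noise, 37 C. Mean interburst interval from 40 min recordings expressed as percent change from 40 min pre-treatment baseline.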

[8] = CCTE_Shafer_MEA_acute_burst_percentage_mean: CCTE's Neural Acute Assay for Percentage of Spikes in a Burst, Shafer Lab (AID 2284017);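 on AC50: curve fitted for loss of signal so potency reflects decreased burst percentage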
Method in brief: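 Primary rat cortical neurons on 48-well MEA plates, treated on DIV 13 or 15 at 0.03-40 uM. Spikes detected at 8x rms noise at 37C; percent change from 40-min baseline to 40-min post-dose recording, fitted versus DMSO.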

[9] = CCTE_Shafer_MEA_acute_burst_percentage_std: CCTE's Neural Acute Assay for Standard Deviation of Burst Percentage, Shafer Lab (AID 2284018);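 further: fitted in the negative direction so actives lower burst percentage SD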
Method in brief: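 Primary rat cortical neurons on 16-electrode MEA wells were recorded 40 min at baseline (DIV 13 or 15), then 40 min after compound (0.03-40 uM), at 37 C. Well value is SD across electrodes of spikes-in-bursts/total spikes; endpoint is percent change, DMSO-referenced.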

[10] = CCTE_Shafer_MEA_acute_per_network_burst_spike_number_mean: CCTE's Neural Acute Assay for Average Number of Spikes in a Network Burst, Shafer Lab (AID 2284019)
Method in brief: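 Primary rat cortical neurons on 16-electrode MEA wells, DIV 13 or 15, 37 C; 40-min baseline then 40-min recording with compound (0.03-40 uM). Spikes per network burst (total spikes/number of bursts) expressed as percent change from baseline, DMSO reference.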

[11] = CCTE_Shafer_MEA_acute_per_network_burst_spike_number_std: CCTE's Neural Acute Assay for Standard Deviation of Number of Spikes in a Network Burst, Shafer Lab (AID 2284020);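 further: fitted for decrease in spike-number SD versus DMSO so actives lower it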
Method in brief: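 Primary rat cortical neurons on 48-well MEAs (16 electrodes/well) recorded at DIV 13 or 15: 40-min baseline, then 40 min with compound (0.03-40 uM), 37 C. Value is percent change in SD of spikes per network burst, relative to DMSO.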

[12] = CCTE_Shafer_MEA_acute_network_burst_percentage: CCTE's Neural Acute Assay for Percentage of Network Bursts, Shafer Lab (AID 2284022);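 further: curves fitted for loss so actives lower network burst percentage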
Method in brief: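 Rat cortical cultures, DIV 13/15; 20 min equilibration, 40 min baseline, compound 0.03-40 uM, 40 min recording, 37 C. Spikes: 300-5000 Hz band-pass, threshold 8x rms noise. Readout: % change in network-burst spike fraction; loss direction vs DMSO.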

[13] = CCTE_Shafer_MEA_acute_cross_correlation_area: CCTE's Neural Acute Assay for Area of Cross Correlation, Shafer Lab (AID 2284024);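 further: area under pooled inter-electrode spike cross-correlation near zero lag as percent change from own baseline; curves fitted for loss of cross-correlation area so actives lower synchrony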
Method in brief: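 Rat cortical cultures, DIV 13/15, MEA; spikes detected at 8x rms noise (300-5000 Hz band-pass). Compound 0.03-40 uM, ≥3 wells each. Readout: % change in pooled inter-electrode cross-correlation area vs own baseline; DMSO negative control.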

[14] = CCTE_Shafer_MEA_acute_cross_correlation_HWHM: CCTE's Neural Acute Assay for Cross Correlation at Half Width at Half Maximum, Shafer Lab (AID 2284026);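 further: percent change per well from pre-dose baseline in spike cross-correlogram half width; hits are a decrease in cross-correlogram half width relative to DMSO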
Method in brief: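 Read-out: half width at half maximum of action-potential cross-correlogram, percent change versus pre-treatment baseline, fitted in loss direction against DMSO. Rat cortical cultures, DIV 13 or 15, dosed 0.03-40 uM, 40-min recordings at 37 C.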

Measured: AC50

CCCCc1ccccc1
inactive: [1] | [2]

O=[N+]([O-])c1ccc(Cl)c(Cl)c1
inactive: [1] | [2]

c1ccc(OP(Oc2ccccc2)Oc2ccccc2)cc1
inactive: [1] | [2]

COP(=O)(O)OC
inactive: [1] | [2]

CCOC(=O)c1ccccc1C(=O)OCC
inactive: [1] | [2] | [3]

Nc1ccc([N+](=O)[O-])cc1Cl
inactive: [1] | [2] | [3]

O=C(O)C1C(C(=O)O)C2(Cl)C(Cl)=C(Cl)C1(Cl)C2(Cl)Cl (stereo not given)
inactive: [1] | [2] | [3] | [4] | [5] | [6] | [7] | [8] | [9] | [10] | [11] | [12] | [13] | [14]

Cc1ccc2c(c1N)C(=O)c1ccccc1C2=O
inactive: [1] | [2]

Nc1ccc2ccccc2c1
inactive: [1] | [2] | [4] | [5] | [6] | [7] | [8] | [9] | [10] | [11] | [12] | [13] | [14]

CC(C)(C)c1ccccc1OP(=O)(Oc1ccccc1)Oc1ccccc1
inactive: [5] | [7] | [10] | [13]
active: [4] 1.23 µM | [6] 7.23 µM | [8] 6.79 µM | [9] 5 µM | [11] 5 µM | [12] 7.61 µM | [14] 8.14 µM

CCC1(c2ccccc2)C(=O)N=C(O)NC1=O (stereo not given)
inactive: [1] | [2] | [4] | [5] | [6] | [7] | [8] | [9] | [10] | [11] | [12] | [13] | [14]

CC(O)C#N (stereo not given)
inactive: [1] | [2]

OCC1CO1 (stereo not given)
inactive: [1] | [2]

Nc1ccc(Cl)cc1
inactive: [1] | [2]

CCOP(=S)(NC(C)C)Oc1ccccc1C(=O)OC(C)C (stereo not given)
inactive: [1] | [2]

O=S(=O)(c1ccc(O)cc1)c1ccc(O)cc1
inactive: [1] | [2]

N#Cc1ccc(O)cc1
inactive: [1] | [2]

CCOP(=S)(S)OCC
inactive: [1] | [2]

CC(C)(C)OOC(C)(C)C
inactive: [1] | [2] | [3]

CCOc1ccc(C(C)(C)COCc2cccc(Oc3ccccc3)c2)cc1
active: [7] 23.1 µM | [8] 25.4 µM | [12] 23.8 µM
inactive: [1] | [2] | [4] | [5] | [6] | [9] | [10] | [11] | [13] | [14]

Cc1ccc(O)cc1C
inactive: [1] | [2]

CC(Cl)(Cl)C(=O)O
inactive: [1] | [2] | [4] | [5] | [6] | [7] | [8] | [9] | [10] | [11] | [12] | [13] | [14]

CCOP(=S)(Oc1ccc([N+](=O)[O-])cc1)c1ccccc1 (stereo not given)
inactive: [1] | [2] | [4] | [5] | [6] | [7] | [8] | [9] | [10] | [11] | [12] | [13] | [14]

O=C(O)CF
inactive: [1] | [2]

COCCOCCO
inactive: [1] | [2] | [4] | [5] | [6] | [7] | [8] | [9] | [10] | [11] | [12] | [13] | [14]

c1ccc2c(c1)Nc1ccccc1S2
inactive: [1] | [2] | [3] | [6] | [9] | [10] | [13]
active: [4] 3.97 µM | [5] 34.9 µM | [7] 4.14 µM | [8] 25.8 µM | [11] 27.3 µM | [12] 20 µM | [14] 36.9 µM

CN(C)C(=O)Cl
inactive: [1] | [2]

CCCN(CCC)c1c([N+](=O)[O-])cc(C(C)C)cc1[N+](=O)[O-]
inactive: [1] | [2]

CCCCC(CC)COC(=O)c1c(Br)c(Br)c(Br)c(Br)c1C(=O)OCC(CC)CCCC (stereo not given)
inactive: [1] | [2] | [3]

c1ccc2c(c1)sc1ccccc12
inactive: [1] | [2] | [3]

COP(=O)(CCC(=O)NCO)OC
inactive: [4] | [5] | [7] | [8] | [9] | [10] | [11] | [12] | [13] | [14]
active: [6] 0.145 µM

O=NN1CCCC1
inactive: [1] | [2]

ClC(Cl)c1ccccc1
inactive: [1] | [2]

CCCCOCC1CO1 (stereo not given)
inactive: [1] | [2]

O=P1(N(CCCl)CCCl)NCCCO1 (stereo not given)
inactive: [1] | [2]

CCCCOCCOP(=O)(OCCOCCCC)OCCOCCCC
inactive: [1] | [2]
